# According to PubChem BioAssay (NCI):
# The panel holds about 79,000 compounds, 15% with a hit somewhere; the sample as a whole holds those more often. Unmarked numbers belong to inactive results. Activity calls are given as the source filed them. Rule as the data show it: active = growth inhibition above about 70%; inactive = the rest.
# Experiments:
# [1] = NCI Yeast Anticancer Drug Screen. Data for the rad52 strain (AID 147);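 also: 0% = growth of vehicle-treated control cultures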; conditions: S. cerevisiae rad52 mutant growth inhibition, stronger effect = higher value
# How it was run: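 Compounds are applied to a genetically defined yeast strain lacking normal DNA damage repair, and inhibition of growth is expressed relative to cultures given vehicle only.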
# [2] = NCI Yeast Anticancer Drug Screen. Data for the wt1 strain (AID 149);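 also: 0% = growth of vehicle-treated wt1 cultures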; conditions: S. cerevisiae wt1 strain (SPY 50644) growth inhibition, stronger effect = higher value
# How it was run: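 The wt1 strain was treated with compounds, and growth was compared with vehicle-treated cultures to give inhibition.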
# [3] = NCI Yeast Anticancer Drug Screen. Data for the rad50EPP+ strain (AID 151);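 also: 0% = growth of vehicle-treated control cultures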; conditions: S. cerevisiae rad50 mutant strain, stronger effect = higher value
# How it was run: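 Compounds were applied to the rad50EPP+ yeast strain, which bears a defined DNA repair alteration, and growth inhibition was determined relative to vehicle-treated cultures.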
# [4] = NCI Yeast Anticancer Drug Screen. Data for the mgt1 strain (AID 153); conditions: S. cerevisiae mgt1 mutant growth inhibition, stronger effect = higher value
# How it was run: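 Strain: mgt1 yeast, one of a set carrying defined DNA damage repair or cell cycle control alterations. Compound-treated growth compared with vehicle.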
# [5] = NCI Yeast Anticancer Drug Screen. Data for the rad50 strain (AID 155);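 also: 0% = growth of vehicle-only cultures of the same strain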; conditions: S. cerevisiae rad50 strain growth inhibition, stronger effect = higher value
# How it was run: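 Cells are treated with compound, grown, and their growth is then scored against vehicle-only cultures of the same repair-deficient yeast strain.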
# [6] = NCI Yeast Anticancer Drug Screen. Data for the mec2-1 strain (AID 157); conditions: S. cerevisiae mec2-1 strain, stronger effect = higher value
# How it was run: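 Strain: mec2-1 (DNA repair/cell cycle alteration). Compound exposure, then growth measured; inhibition expressed relative to vehicle.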
# [7] = NCI Yeast Anticancer Drug Screen. Data for the rad14 strain (AID 159);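 also: 0% = growth of vehicle-treated control cultures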; conditions: S. cerevisiae rad14 strain growth inhibition, stronger effect = higher value
# How it was run: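 Readout: yeast growth inhibition, referenced to vehicle-only cultures. Strain bears a defined alteration in DNA damage repair.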
# [8] = NCI Yeast Anticancer Drug Screen. Data for the sgs1 mgt1 strain (AID 161);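 also: 0% = growth of cultures given vehicle only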; conditions: S. cerevisiae sgs1 mgt1 strain, stronger effect = higher value
# How it was run: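 Genetically altered yeast, compound exposure, growth inhibition relative to vehicle.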
# [9] = NCI Yeast Anticancer Drug Screen. Data for the CLN2oe strain (AID 163);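 also: 0% = growth of vehicle-only control cultures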; conditions: S. cerevisiae CLN2oe strain, stronger effect = higher value
# How it was run: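 Growth of a genetically modified yeast strain is measured after compound exposure and compared with cultures given vehicle alone.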
# [10] = NCI Yeast Anticancer Drug Screen. Data for the cln2 rad14 strain (AID 165);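 also: 0% = growth equal to vehicle treated cultures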; conditions: S. cerevisiae cln2 rad14 strain, stronger effect = higher value
# How it was run: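 Compounds are applied to the cln2 rad14 yeast strain, and growth is then compared with that of vehicle-treated cultures to give inhibition.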
# [11] = NCI Yeast Anticancer Drug Screen. Data for the wt2 strain (AID 169);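 also: 0% = growth of vehicle-treated yeast cultures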; conditions: S. cerevisiae wt2 strain growth inhibition, stronger effect = higher value
# How it was run: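 This strain belongs to a panel of yeast strains with defined genetic alterations in DNA damage repair or cell cycle control. Compounds are applied, and growth inhibition is measured against vehicle-treated cultures.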
# [12] = NCI Yeast Anticancer Drug Screen. Data for the mlh1 strain (AID 171);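 also: 0% = growth of vehicle-treated control cultures of the same strain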; conditions: S. cerevisiae mlh1 strain growth inhibition, stronger effect = higher value
# How it was run: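 Growth of the mutant yeast strain after compound exposure, expressed as inhibition relative to vehicle-only controls.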
# [13] = NCI Yeast Anticancer Drug Screen. Data for the sgs1 strain (AID 173);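 also: 0% = growth of vehicle-only control cultures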; conditions: S. cerevisiae sgs1 mutant, stronger effect = higher value
# How it was run: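 Growth of a yeast strain bearing a defined genetic alteration is measured after compound treatment. Inhibition is expressed relative to vehicle-only controls.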
# [14] = NCI Yeast Anticancer Drug Screen. Data for the mlh1 rad18 strain (AID 175); conditions: S. cerevisiae mlh1 rad18 strain growth inhibition, stronger effect = higher value
# How it was run: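 Read-out is yeast growth inhibition, calculated against vehicle-only controls. The compound was applied to a strain engineered with DNA damage repair alterations.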
# [15] = NCI Yeast Anticancer Drug Screen. Data for the rad18 strain (AID 177); conditions: S. cerevisiae rad18 mutant growth inhibition, stronger effect = higher value
# How it was run: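 Growth of the mutant yeast strain after compound exposure, normalised to vehicle-only cultures.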
# [16] = NCI Yeast Anticancer Drug Screen. Data for the bub3 strain (AID 167); conditions: S. cerevisiae bub3 mutant strain, stronger effect = higher value
# How it was run: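 Part of a panel of yeast mutants defective in DNA damage repair or cell cycle regulation. Each strain is grown with compound, and inhibition is calculated relative to solvent-treated cultures.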
# [17] = at 5.0 µM (retest, dose inferred, filed as 0.5)
# [18] = at 50.0 µM (retest, dose inferred, filed as 5.0)
smiles,measurement,setting,value
Cc1ccc(NCCNCCO)c2c(=O)c3cc(O)ccc3sc12,growth inhibition,[1]; at 1.2 µM,-5%
same,growth inhibition,[1]; at 3.7 µM,12%
same,growth inhibition,[1]; at 11.0 µM,30%
same,growth inhibition,[1]; at 33.0 µM,90% (active)
same,growth inhibition,[1]; at 100.0 µM,93% (active)
same,growth inhibition,[2]; at 1.2 µM,10%
same,growth inhibition,[2]; at 3.7 µM,-9%
same,growth inhibition,[2]; at 11.0 µM,-5%
same,growth inhibition,[2]; at 33.0 µM,-1%
same,growth inhibition,[2]; at 100.0 µM,18%
same,growth inhibition,[3]; at 1.2 µM,12%
same,growth inhibition,[3]; at 3.7 µM,22%
same,growth inhibition,[3]; at 11.0 µM,25%
same,growth inhibition,[3]; at 33.0 µM,36%
same,growth inhibition,[3]; at 100.0 µM,51%
same,growth inhibition,[4]; at 1.2 µM,-10%
same,growth inhibition,[4]; at 3.7 µM,1%
same,growth inhibition,[4]; at 11.0 µM,-11%
same,growth inhibition,[4]; at 33.0 µM,-1%
same,growth inhibition,[4]; at 100.0 µM,90% (active)
same,growth inhibition,[5]; at 1.2 µM,4%
same,growth inhibition,[5]; at 3.7 µM,4%
same,growth inhibition,[5]; [17],49%
same,growth inhibition,[5]; at 11.0 µM,28%
same,growth inhibition,[5]; at 33.0 µM,93% (active)
same,growth inhibition,[5]; [18],99% (active)
same,growth inhibition,[5]; at 50.0 µM,80.8% (active)
same,growth inhibition,[5]; at 100.0 µM,95% (active)
same,growth inhibition,[6]; at 1.2 µM,5%
same,growth inhibition,[6]; at 3.7 µM,-13%
same,growth inhibition,[6]; [17],21%
same,growth inhibition,[6]; at 11.0 µM,-11%
same,growth inhibition,[6]; at 33.0 µM,-10%
same,growth inhibition,[6]; [18],99% (active)
same,growth inhibition,[6]; at 50.0 µM,71.8% (active)
same,growth inhibition,[6]; at 100.0 µM,58%
same,growth inhibition,[7]; at 1.2 µM,-18%
same,growth inhibition,[7]; at 3.7 µM,-4%
same,growth inhibition,[7]; at 11.0 µM,-2%
same,growth inhibition,[7]; at 33.0 µM,0%
same,growth inhibition,[7]; at 100.0 µM,97% (active)
same,growth inhibition,[8]; [17],8%
same,growth inhibition,[8]; [18],99% (active)
same,growth inhibition,[8]; at 50.0 µM,89.2% (active)
same,growth inhibition,[9]; at 1.2 µM,6%
same,growth inhibition,[9]; at 3.7 µM,14%
same,growth inhibition,[9]; at 11.0 µM,24%
same,growth inhibition,[9]; at 33.0 µM,23%
same,growth inhibition,[9]; at 100.0 µM,96% (active)
same,growth inhibition,[10]; [17],17%
same,growth inhibition,[10]; [18],100% (active)
same,growth inhibition,[10]; at 50.0 µM,88.9% (active)
same,growth inhibition,[11]; at 1.2 µM,10%
same,growth inhibition,[11]; at 3.7 µM,3%
same,growth inhibition,[11]; at 11.0 µM,4%
same,growth inhibition,[11]; at 33.0 µM,63%
same,growth inhibition,[11]; at 100.0 µM,24%
same,growth inhibition,[12]; at 1.2 µM,-20%
same,growth inhibition,[12]; at 3.7 µM,-8%
same,growth inhibition,[12]; at 11.0 µM,-18%
same,growth inhibition,[12]; at 33.0 µM,-10%
same,growth inhibition,[12]; at 100.0 µM,93% (active)
same,growth inhibition,[13]; at 1.2 µM,15%
same,growth inhibition,[13]; at 3.7 µM,35%
same,growth inhibition,[13]; at 11.0 µM,43%
same,growth inhibition,[13]; at 33.0 µM,48%
same,growth inhibition,[13]; at 100.0 µM,91% (active)
same,growth inhibition,[14]; [17],13%
same,growth inhibition,[14]; [18],99% (active)
same,growth inhibition,[14]; at 50.0 µM,81.7% (active)
same,growth inhibition,[15]; at 1.2 µM,-35%
same,growth inhibition,[15]; at 3.7 µM,-30%
same,growth inhibition,[15]; at 11.0 µM,-27%
same,growth inhibition,[15]; at 33.0 µM,-5%
same,growth inhibition,[15]; at 100.0 µM,93% (active)
CCC1(OC(=O)CN2CCN(CCO)CC2)C(=O)OCc2c1cc1n(c2=O)Cc2cc3ccccc3nc2-1 (stereo not drawn),growth inhibition,[1]; at 1.2 µM,35%
same,growth inhibition,[1]; at 3.7 µM,49%
same,growth inhibition,[1]; at 11.0 µM,70% (active)
same,growth inhibition,[1]; at 33.0 µM,89% (active)
same,growth inhibition,[1]; at 100.0 µM,93% (active)
same,growth inhibition,[2]; at 1.2 µM,9%
same,growth inhibition,[2]; at 3.7 µM,15%
same,growth inhibition,[2]; at 11.0 µM,24%
same,growth inhibition,[2]; at 33.0 µM,13%
same,growth inhibition,[2]; at 100.0 µM,7%
same,growth inhibition,[3]; at 1.2 µM,16%
same,growth inhibition,[3]; at 3.7 µM,17%
same,growth inhibition,[3]; at 11.0 µM,42%
same,growth inhibition,[3]; at 33.0 µM,60%
same,growth inhibition,[3]; at 100.0 µM,82% (active)
same,growth inhibition,[4]; at 1.2 µM,-18%
same,growth inhibition,[4]; at 3.7 µM,-20%
same,growth inhibition,[4]; at 11.0 µM,-19%
same,growth inhibition,[4]; at 33.0 µM,-23%
same,growth inhibition,[4]; at 100.0 µM,-45%
same,growth inhibition,[5]; at 1.2 µM,18%
same,growth inhibition,[5]; at 3.7 µM,57%
same,growth inhibition,[5]; [17],4%
same,growth inhibition,[5]; at 11.0 µM,74% (active)
same,growth inhibition,[5]; at 33.0 µM,88% (active)
same,growth inhibition,[5]; [18],83% (active)
same,growth inhibition,[5]; at 50.0 µM,17.9%
same,growth inhibition,[5]; at 100.0 µM,92% (active)
same,growth inhibition,[6]; at 1.2 µM,-23%
same,growth inhibition,[6]; at 3.7 µM,-19%
same,growth inhibition,[6]; [17],4%
same,growth inhibition,[6]; at 11.0 µM,-12%
same,growth inhibition,[6]; at 33.0 µM,-21%
same,growth inhibition,[6]; [18],-2%
same,growth inhibition,[6]; at 50.0 µM,20.1%
same,growth inhibition,[6]; at 100.0 µM,29%
same,growth inhibition,[7]; at 1.2 µM,-13%
same,growth inhibition,[7]; at 3.7 µM,-4%
same,growth inhibition,[7]; at 11.0 µM,-25%
same,growth inhibition,[7]; at 33.0 µM,-14%
same,growth inhibition,[7]; at 100.0 µM,-20%
same,growth inhibition,[8]; [17],-8%
same,growth inhibition,[8]; [18],-10%
same,growth inhibition,[8]; at 50.0 µM,3.05%
same,growth inhibition,[9]; at 1.2 µM,3%
same,growth inhibition,[9]; at 3.7 µM,5%
same,growth inhibition,[9]; at 11.0 µM,2%
same,growth inhibition,[9]; at 33.0 µM,-23%
same,growth inhibition,[9]; at 100.0 µM,-3%
same,growth inhibition,[10]; [17],20%
same,growth inhibition,[10]; [18],17%
same,growth inhibition,[10]; at 50.0 µM,8.9%
same,growth inhibition,[16]; at 1.2 µM,-4%
same,growth inhibition,[16]; at 3.7 µM,1%
same,growth inhibition,[16]; [17],0%
same,growth inhibition,[16]; at 11.0 µM,-10%
same,growth inhibition,[16]; at 33.0 µM,-14%
same,growth inhibition,[16]; [18],3%
same,growth inhibition,[16]; at 50.0 µM,-21.4%
same,growth inhibition,[16]; at 100.0 µM,-30%
same,growth inhibition,[13]; at 1.2 µM,30%
same,growth inhibition,[13]; at 3.7 µM,21%
same,growth inhibition,[13]; at 11.0 µM,26%
same,growth inhibition,[13]; at 33.0 µM,21%
same,growth inhibition,[13]; at 100.0 µM,24%
same,growth inhibition,[14]; [17],-8%
same,growth inhibition,[14]; [18],-1%
same,growth inhibition,[14]; at 50.0 µM,78.3% (active)
same,growth inhibition,[15]; at 1.2 µM,9%
same,growth inhibition,[15]; at 3.7 µM,19%
same,growth inhibition,[15]; at 11.0 µM,6%
same,growth inhibition,[15]; at 33.0 µM,6%
same,growth inhibition,[15]; at 100.0 µM,1%
